Laboratory results taken from PubChem BioAssay AID1159580 (chemical genetic matrix, 2015).
“And” between values parts separate entries of the source, which are not always exact repeats. Equal entries are not always repeated. Out of some 5,500 compounds screened, about 2,000 (36%) were called active. Roughly 18% stayed inconclusive and do not appear here. Rule as the data show it: active = normalized growth mostly below about 0.91 (no sharp cut-off); inconclusive = no clear call, values can overlap the other calls; inactive = mostly above about 0.92. The list shows a part of the results.

Test: chemical genetic growth profiling, strain panel (AID 1159580);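 also: tested at 20 µM; growth read once vehicle control cultures reached saturation at 30 °C; 1 = growth at the plate median or of vehicle wells; lower values mean less growth of the strain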
Conditions: S. cerevisiae deletion strains, growth OD

Measured: normalized growth

CC1(C)S[C@@H]2[C@H](NC(=O)C(C(=O)O)c3ccccc3)C(=O)N2[C@H]1C(=O)O (stereo partly drawn)
inactive: locus YAL021C, strain ccr4, active compounds read low 0.979 | locus YAL026C, strain drs2, active compounds read low 0.979 | locus YAL030W, strain snc1, active compounds read low 0.985 | locus YBL061C, strain skt5, active compounds read low 0.959 | locus YBR009C, strain hhf1, active compounds read low 0.934 | locus YBR021W, strain FUR4, active compounds read low 0.998 | locus YBR023C, strain chs3, active compounds read low 0.966 | locus YBR171W, strain sec66, active compounds read low 0.948 | locus YBR229C, strain ROT2, active compounds read low 0.987 | locus YBR231C, strain swc5, active compounds read low 1 | locus YBR279W, strain paf1, active compounds read low 0.985 | locus YCL011C, strain gbp2, active compounds read low 0.933 | locus YCL016C, strain dcc1, active compounds read low 0.938 | locus YCL029C, strain bik1, active compounds read low 0.99 | locus YCL061C, strain MRC1, active compounds read low 0.976 | locus YCL069W, strain vba3, active compounds read low 0.985 | locus YCR088W, strain abp1, active compounds read low 0.996 | locus YDL005C, strain med2, active compounds read low 0.999 | locus YDL035C, strain GPR1, active compounds read low 1.02 | locus YDL040C, strain nat1, active compounds read low 0.997 | locus YDL074C, strain BRE1, active compounds read low 0.995 | locus YDL101C, strain DUN1, active compounds read low 0.982 | locus YDL134C, strain PPH21, active compounds read low 0.999 | locus YDL185W, strain tfp1, active compounds read low 0.982 | locus YDL192W, strain arf1, active compounds read low 0.98 | locus YDR001C, strain nth1, active compounds read low 0.98 | locus YDR069C, strain doa4, active compounds read low 0.978 | locus YDR101C, strain arx1, active compounds read low 0.994 | locus YDR137W, strain rgp1, active compounds read low 0.944 | locus YDR159W, strain sac3, active compounds read low 1.01 | locus YDR162C, strain NBP2, active compounds read low 1.01 | locus YDR195W, strain ref2 0.987 | locus YDR297W, strain sur2, active compounds read low 0.969 | locus YDR318W, strain mcm21, active compounds read low 0.99 | locus YDR334W, strain swr1, active compounds read low 0.926 | locus YDR335W, strain msn5, active compounds read low 0.978 | locus YDR388W, active compounds read low 0.995 | locus YDR392W, strain spt3, active compounds read low 0.895 | locus YDR502C, strain sam2, active compounds read low 0.995 | locus YEL003W, strain gim4, active compounds read low 0.99 | locus YEL037C, strain rad23, active compounds read low 0.977 | locus YEL061C, strain CIN8 (second series), active compounds read low 0.989 | locus YEL061C, strain CIN8, active compounds read low 1 | locus YER015W, strain faa2, active compounds read low 0.986 | locus YER016W, strain bim1, active compounds read low 0.962 | locus YER110C, active compounds read low 0.979 | locus YER111C, strain swi4, active compounds read low 0.979 | locus YER155C, strain BEM2 (second series), active compounds read low 1.03 | locus YER155C, strain BEM2, active compounds read low 0.991 | locus YER167W, strain BCK2, active compounds read low 0.993 | locus YFR010W, strain ubp6, active compounds read low 0.962 | locus YGL078C, strain dbp3, active compounds read low 0.993 | locus YGL086W, strain mad1, active compounds read low 0.989 | locus YGL167C, strain pmr1, active compounds read low 0.96 | locus YGL173C, strain kem1, active compounds read low 0.96 | locus YGL227W, strain vid30, active compounds read low 0.985 | locus YGL240W, strain doc1, active compounds read low 1.01 | locus YGL248W, strain PDE1, active compounds read low 0.982 | locus YGL253W, strain hxk2, active compounds read low 0.982 | locus YGR135W, strain pre9, active compounds read low 0.988 | locus YGR252W, strain gcn5, active compounds read low 0.981 | locus YHR013C, strain ard1, active compounds read low 0.949 | locus YHR027C, strain rpn1, active compounds read low 0.945 | locus YHR030C, strain SLT2, active compounds read low 0.991 and 1.01 | locus YHR079C, strain IRE1 (second series), active compounds read low 0.989 | locus YHR079C, strain IRE1, active compounds read low 1.02 | locus YHR094C, strain hxt1, active compounds read low 0.984 | locus YHR129C, strain ARP1, active compounds read low 0.99 | locus YHR142W, strain chs7, active compounds read low 0.934 | locus YHR200W, strain rpn10, active compounds read low 0.985 | locus YIL066C, strain RNR3, active compounds read low 1.01 | locus YIL073C, strain SPO22, active compounds read low 1.03 | locus YIL125W, strain kgd1, active compounds read low 0.984 | locus YIR030C, strain dcg1, active compounds read low 0.987 | locus YJL092W, strain hpr5, active compounds read low 0.968 | locus YJL095W, strain BCK1 (second series), active compounds read low 0.975 | locus YJL095W, strain BCK1, active compounds read low 0.978 and 1 | locus YJL115W, strain asf1, active compounds read low 0.952 | locus YJL129C, strain trk1, active compounds read low 0.944 | locus YJL134W, strain LCB3, active compounds read low 0.992 | locus YJL154C, strain vps35, active compounds read low 0.982 | locus YJL164C, strain tpk1, active compounds read low 0.962 | locus YJL166W, strain qcr8, active compounds read low 0.977 | locus YJL168C, strain set2, active compounds read low 0.984 | locus YJL187C, strain SWE1 (second series), active compounds read low 0.988 | locus YJL187C, strain SWE1, active compounds read low 0.979 | locus YJR043C, strain POL32, active compounds read low 1.01 | locus YJR066W, strain TOR1, active compounds read low 0.992
